Data on six compounds can be found in ChEMBL document CHEMBL1961873, “Compounds: GSK PKIS; Assays: Nanosyn kinase panel” (2012).

Test [1] has as its target 5'-AMP-activated protein kinase catalytic subunit alpha-2 (Homo sapiens) (UniProt P54646). Particulars: at 1 µM.
The target of test [2] is T1, NUAK family SNF1-like kinase 1 (Homo sapiens) (UniProt O60285).
T1 sequence (whole entry): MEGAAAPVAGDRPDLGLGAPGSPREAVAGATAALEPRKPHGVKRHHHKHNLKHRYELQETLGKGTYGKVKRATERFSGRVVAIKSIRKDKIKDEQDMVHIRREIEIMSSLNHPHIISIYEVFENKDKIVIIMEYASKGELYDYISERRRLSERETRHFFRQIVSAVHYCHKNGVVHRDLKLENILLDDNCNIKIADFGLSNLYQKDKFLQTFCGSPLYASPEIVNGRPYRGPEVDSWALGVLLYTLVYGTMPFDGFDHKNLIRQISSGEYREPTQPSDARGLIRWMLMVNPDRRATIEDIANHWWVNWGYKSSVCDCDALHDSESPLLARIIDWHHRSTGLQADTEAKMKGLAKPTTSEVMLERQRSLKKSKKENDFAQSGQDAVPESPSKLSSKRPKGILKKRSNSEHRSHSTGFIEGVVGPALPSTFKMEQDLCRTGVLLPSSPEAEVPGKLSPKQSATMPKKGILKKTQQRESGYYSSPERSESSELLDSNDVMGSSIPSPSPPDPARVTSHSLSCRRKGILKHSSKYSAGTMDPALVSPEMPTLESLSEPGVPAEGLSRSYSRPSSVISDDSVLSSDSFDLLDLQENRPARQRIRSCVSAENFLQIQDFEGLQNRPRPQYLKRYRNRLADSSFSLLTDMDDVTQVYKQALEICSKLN
Particulars: at 0.1 µM.

In test [3] the target is T1, NUAK family SNF1-like kinase 1 (Homo sapiens). Particulars: at 1 µM.
In test [4] the target is T2, Serine/threonine-protein kinase BRSK1 (Homo sapiens) (UniProt Q8TDC3).
T2 sequence (whole entry): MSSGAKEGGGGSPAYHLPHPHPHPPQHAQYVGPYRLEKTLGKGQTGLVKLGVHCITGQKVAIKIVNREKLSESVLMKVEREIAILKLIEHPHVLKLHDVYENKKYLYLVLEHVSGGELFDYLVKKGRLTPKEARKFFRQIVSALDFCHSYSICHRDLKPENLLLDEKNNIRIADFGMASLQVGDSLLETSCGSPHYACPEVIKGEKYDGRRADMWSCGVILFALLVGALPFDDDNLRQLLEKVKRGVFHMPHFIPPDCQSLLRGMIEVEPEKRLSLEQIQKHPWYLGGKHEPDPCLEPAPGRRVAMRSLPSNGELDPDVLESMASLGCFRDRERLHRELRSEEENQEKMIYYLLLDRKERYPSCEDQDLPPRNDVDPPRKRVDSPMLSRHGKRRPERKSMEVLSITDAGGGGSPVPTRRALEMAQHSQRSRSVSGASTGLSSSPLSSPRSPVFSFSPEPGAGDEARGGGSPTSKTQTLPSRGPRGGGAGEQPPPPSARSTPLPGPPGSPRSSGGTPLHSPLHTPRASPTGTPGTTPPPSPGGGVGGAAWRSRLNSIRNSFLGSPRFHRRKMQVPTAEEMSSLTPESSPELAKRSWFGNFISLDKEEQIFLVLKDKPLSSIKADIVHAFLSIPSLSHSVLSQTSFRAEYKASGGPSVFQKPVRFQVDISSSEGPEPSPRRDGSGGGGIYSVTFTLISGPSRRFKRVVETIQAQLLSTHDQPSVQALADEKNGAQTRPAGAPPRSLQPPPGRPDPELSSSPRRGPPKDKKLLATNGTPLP
Particulars: at 0.1 µM.

Test [5] deals with T2, Serine/threonine-protein kinase BRSK1 (Homo sapiens). Particulars: at 1 µM.
Test [6] has as its target T3, Serine/threonine-protein kinase BRSK2 (Homo sapiens) (UniProt Q8IWQ3).
T3 sequence (whole entry): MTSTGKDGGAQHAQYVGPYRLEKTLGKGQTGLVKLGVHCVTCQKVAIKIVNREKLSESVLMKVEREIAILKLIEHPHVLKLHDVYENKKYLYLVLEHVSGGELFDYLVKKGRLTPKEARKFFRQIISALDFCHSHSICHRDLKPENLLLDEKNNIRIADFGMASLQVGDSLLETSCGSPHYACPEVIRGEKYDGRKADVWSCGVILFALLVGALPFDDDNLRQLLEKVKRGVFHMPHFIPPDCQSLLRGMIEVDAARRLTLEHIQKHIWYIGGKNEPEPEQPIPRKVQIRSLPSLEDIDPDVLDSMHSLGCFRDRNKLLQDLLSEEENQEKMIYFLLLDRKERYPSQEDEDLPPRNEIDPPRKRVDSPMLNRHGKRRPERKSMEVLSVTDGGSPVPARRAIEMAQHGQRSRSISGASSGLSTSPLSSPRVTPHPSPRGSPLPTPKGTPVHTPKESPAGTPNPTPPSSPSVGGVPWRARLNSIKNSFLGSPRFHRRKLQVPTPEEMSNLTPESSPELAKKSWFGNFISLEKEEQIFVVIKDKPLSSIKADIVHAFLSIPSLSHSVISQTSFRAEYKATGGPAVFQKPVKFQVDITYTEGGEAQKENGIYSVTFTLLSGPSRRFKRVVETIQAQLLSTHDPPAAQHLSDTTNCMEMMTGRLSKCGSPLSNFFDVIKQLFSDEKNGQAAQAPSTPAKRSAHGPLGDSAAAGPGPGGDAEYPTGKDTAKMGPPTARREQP
Particulars: at 0.1 µM.

For test [7], the target named is T3, Serine/threonine-protein kinase BRSK2 (Homo sapiens). Particulars: at 1 µM.
For test [8], the target named is Calcium/calmodulin-dependent protein kinase type 1D (Homo sapiens) (UniProt Q8IU85). Particulars: at 0.1 µM.
Calcium/calmodulin-dependent protein kinase type 1D (Homo sapiens), sequence (Q8IU85 whole entry, looked up): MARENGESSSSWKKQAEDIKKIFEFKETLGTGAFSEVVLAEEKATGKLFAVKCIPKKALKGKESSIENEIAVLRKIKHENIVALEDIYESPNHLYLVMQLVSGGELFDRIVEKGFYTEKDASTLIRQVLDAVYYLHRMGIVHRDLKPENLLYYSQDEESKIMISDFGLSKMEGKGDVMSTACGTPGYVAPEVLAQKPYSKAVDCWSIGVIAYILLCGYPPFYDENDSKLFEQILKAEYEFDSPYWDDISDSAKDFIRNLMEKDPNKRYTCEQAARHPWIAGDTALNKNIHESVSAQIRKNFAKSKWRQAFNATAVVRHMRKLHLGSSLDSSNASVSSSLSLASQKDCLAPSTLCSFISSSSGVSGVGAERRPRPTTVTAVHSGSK
For test [9] the target is unchanged. Particulars: at 1 µM.
Test [10] addresses Calcium/calmodulin-dependent protein kinase type II subunit alpha (Homo sapiens) (UniProt Q9UQM7). Particulars: at 0.1 µM.
Test [11] shares this target. Particulars: at 1 µM.
Test [12] has as its target Calcium/calmodulin-dependent protein kinase type II subunit delta (Homo sapiens) (UniProt Q13557). Particulars: at 0.1 µM.
For test [13] the target is unchanged. Particulars: at 1 µM.
The target in test [14] is T4, Calcium/calmodulin-dependent protein kinase type IV (Homo sapiens) (UniProt Q16566).
T4 sequence (whole entry): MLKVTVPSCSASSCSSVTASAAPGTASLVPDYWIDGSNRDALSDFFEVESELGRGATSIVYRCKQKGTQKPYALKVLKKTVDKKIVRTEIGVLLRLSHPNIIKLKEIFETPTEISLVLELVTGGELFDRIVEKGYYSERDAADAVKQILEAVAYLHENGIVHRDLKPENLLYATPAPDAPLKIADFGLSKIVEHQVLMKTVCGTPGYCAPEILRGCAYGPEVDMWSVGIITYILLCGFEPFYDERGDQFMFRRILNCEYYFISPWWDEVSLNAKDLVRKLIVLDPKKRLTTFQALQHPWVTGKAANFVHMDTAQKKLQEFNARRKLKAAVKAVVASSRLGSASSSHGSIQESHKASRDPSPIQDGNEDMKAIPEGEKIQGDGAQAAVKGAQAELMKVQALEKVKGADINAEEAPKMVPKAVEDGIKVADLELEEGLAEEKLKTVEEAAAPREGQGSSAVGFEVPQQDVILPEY
Particulars: at 0.1 µM.

Test [15] addresses T4, Calcium/calmodulin-dependent protein kinase type IV (Homo sapiens). Particulars: at 1 µM.
The target in test [16] is T5, Serine/threonine-protein kinase Chk1 (Homo sapiens) (UniProt O14757).
T5 sequence (whole entry): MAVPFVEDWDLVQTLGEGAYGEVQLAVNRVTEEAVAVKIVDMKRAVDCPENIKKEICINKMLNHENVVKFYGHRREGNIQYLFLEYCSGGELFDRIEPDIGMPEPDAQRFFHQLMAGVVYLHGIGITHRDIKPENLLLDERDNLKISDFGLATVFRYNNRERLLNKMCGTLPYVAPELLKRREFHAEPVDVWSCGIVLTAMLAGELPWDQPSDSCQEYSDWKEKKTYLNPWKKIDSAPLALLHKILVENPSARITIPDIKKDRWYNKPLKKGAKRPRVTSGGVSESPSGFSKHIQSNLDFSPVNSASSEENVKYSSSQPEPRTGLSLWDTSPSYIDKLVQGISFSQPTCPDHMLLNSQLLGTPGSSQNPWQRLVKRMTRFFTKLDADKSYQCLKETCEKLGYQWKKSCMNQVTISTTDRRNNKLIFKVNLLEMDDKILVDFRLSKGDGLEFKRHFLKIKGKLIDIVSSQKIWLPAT
Particulars: at 0.1 µM.

Test [17] concerns the target T5, Serine/threonine-protein kinase Chk1 (Homo sapiens). Particulars: at 1 µM.
Test [18] concerns the target Serine/threonine-protein kinase Chk2 (Homo sapiens) (UniProt O96017). Particulars: at 0.1 µM.
Test [19] shares this target. Particulars: at 1 µM.
The target of test [20] is Death-associated protein kinase 1 (Homo sapiens) (UniProt P53355). Particulars: at 0.1 µM.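 Further: reported figure is the mean inhibition of DAPK1.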
Death-associated protein kinase 1 (Homo sapiens), sequence (P53355 whole entry, looked up): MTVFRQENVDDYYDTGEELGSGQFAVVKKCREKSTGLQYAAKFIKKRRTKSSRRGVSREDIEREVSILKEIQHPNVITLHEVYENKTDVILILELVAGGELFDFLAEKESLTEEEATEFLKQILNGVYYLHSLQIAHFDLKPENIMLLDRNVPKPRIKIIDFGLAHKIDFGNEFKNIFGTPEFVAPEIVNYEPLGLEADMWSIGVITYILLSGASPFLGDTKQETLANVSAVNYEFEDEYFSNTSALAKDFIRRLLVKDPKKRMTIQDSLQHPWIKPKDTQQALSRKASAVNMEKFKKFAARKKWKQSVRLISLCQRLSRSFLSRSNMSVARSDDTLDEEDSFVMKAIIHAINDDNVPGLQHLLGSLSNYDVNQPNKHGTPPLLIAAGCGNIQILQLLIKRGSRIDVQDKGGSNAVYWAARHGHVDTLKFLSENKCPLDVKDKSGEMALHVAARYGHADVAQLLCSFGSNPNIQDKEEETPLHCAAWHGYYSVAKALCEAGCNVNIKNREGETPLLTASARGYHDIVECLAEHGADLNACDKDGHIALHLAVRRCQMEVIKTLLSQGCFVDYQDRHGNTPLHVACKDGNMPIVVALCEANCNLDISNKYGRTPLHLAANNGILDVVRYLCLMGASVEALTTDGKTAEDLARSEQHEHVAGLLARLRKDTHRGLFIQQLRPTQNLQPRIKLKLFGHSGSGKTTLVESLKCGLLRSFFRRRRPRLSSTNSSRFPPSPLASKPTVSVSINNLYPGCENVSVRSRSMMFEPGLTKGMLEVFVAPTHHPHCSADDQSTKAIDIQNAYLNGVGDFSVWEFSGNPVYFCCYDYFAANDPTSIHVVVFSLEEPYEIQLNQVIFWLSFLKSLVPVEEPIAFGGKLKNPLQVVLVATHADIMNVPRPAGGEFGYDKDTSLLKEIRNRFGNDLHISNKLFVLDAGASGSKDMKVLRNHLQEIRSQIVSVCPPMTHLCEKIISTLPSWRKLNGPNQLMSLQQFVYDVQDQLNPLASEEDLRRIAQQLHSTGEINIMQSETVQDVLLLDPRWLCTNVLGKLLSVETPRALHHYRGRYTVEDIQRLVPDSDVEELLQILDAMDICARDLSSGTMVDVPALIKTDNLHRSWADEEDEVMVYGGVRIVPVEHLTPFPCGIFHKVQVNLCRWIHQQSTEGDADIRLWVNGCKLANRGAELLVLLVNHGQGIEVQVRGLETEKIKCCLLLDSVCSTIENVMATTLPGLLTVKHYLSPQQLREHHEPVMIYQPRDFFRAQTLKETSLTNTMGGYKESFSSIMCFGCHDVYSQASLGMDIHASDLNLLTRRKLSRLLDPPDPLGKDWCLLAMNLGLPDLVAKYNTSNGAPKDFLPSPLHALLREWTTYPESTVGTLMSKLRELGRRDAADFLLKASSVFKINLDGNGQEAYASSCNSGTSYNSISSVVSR

Calcium/calmodulin-dependent protein kinase type II subunit delta (Homo sapiens), sequence (Q13557 whole entry): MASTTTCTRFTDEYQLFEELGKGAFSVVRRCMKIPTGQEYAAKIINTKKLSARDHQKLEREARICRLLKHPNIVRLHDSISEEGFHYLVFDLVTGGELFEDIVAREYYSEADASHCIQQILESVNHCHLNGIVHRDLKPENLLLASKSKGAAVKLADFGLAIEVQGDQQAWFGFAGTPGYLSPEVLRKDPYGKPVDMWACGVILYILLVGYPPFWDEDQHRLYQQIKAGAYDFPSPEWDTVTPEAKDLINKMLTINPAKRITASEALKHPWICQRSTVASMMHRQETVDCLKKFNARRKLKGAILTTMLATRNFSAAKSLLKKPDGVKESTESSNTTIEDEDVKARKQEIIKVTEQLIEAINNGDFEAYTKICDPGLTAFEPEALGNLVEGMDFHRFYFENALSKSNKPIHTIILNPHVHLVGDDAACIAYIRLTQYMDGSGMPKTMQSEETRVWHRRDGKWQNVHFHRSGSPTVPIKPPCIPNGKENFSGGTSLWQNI
5'-AMP-activated protein kinase catalytic subunit alpha-2 (Homo sapiens), sequence (P54646 whole entry, looked up): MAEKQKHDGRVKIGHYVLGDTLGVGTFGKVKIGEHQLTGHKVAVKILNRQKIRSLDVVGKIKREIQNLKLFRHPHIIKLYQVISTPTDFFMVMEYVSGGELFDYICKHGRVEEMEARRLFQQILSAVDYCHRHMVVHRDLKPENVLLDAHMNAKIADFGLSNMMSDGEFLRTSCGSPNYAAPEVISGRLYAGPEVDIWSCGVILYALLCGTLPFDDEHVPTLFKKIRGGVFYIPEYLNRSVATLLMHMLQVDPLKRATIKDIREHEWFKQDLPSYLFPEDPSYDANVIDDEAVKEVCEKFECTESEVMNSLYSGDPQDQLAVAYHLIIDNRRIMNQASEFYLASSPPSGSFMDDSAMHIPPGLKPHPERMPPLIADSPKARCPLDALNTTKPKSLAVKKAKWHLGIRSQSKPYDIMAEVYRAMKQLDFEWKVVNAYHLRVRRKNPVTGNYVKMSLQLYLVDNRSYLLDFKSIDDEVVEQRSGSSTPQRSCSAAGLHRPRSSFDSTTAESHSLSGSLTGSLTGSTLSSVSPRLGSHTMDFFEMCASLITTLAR
Serine/threonine-protein kinase Chk2 (Homo sapiens), sequence (O96017 whole entry): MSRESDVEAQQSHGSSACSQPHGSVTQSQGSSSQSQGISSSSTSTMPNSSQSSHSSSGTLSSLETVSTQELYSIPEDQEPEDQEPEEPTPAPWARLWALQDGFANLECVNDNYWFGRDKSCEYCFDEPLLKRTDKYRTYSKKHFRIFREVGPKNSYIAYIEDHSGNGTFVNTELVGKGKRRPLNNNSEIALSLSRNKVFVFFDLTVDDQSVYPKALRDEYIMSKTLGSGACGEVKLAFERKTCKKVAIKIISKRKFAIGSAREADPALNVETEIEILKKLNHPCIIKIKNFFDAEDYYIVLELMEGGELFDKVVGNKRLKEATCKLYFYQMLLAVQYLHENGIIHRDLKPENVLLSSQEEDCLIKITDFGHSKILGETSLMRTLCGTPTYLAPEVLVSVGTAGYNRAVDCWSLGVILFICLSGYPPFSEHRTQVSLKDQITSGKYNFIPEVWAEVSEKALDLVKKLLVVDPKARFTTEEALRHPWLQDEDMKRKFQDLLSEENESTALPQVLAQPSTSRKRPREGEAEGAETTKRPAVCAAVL
Calcium/calmodulin-dependent protein kinase type II subunit alpha (Homo sapiens), sequence (Q9UQM7 whole entry): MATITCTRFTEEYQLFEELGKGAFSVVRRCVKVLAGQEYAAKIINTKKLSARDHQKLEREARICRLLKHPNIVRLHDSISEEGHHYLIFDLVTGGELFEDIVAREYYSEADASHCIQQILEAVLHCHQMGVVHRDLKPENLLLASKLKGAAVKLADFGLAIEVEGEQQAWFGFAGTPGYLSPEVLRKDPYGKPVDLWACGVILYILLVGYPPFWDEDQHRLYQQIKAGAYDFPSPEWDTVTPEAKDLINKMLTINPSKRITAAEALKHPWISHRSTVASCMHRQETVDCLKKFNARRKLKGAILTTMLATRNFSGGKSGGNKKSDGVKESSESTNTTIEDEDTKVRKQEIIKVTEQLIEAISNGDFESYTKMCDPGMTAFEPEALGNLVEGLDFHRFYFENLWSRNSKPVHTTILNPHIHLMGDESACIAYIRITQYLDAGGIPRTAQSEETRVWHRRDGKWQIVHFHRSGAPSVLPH

Turning to `Fc1ccc(-c2cc(-c3c[nH]nc3-c3ccccn3)ccn2)cc1`, the inhibition – broadly, the change of the read-out against control, counted positive when it falls – was 1.61% in [1]; -0.78% in test [2]; -3.39% in test [3]; -0.21% in test [4]; 0.81% in test [5]; 1.49% in test [6]. Moreover, the inhibition is 1.96% in test [7]; -2.23% in test [8]; -1.28% in [9]; 3.34% in [10]; 2.33% in test [11]; 2.86% in test [12]. Further, the inhibition in test [13] was 4.06%; in test [14], -2.35%; in [15] it was -4.94%; in [16], 1.21%; in test [17], -0.75%; in [18] it was 4.88%. Besides, the inhibition in [19] was 5.9%; in test [20], 0.73%.

As to `NC(=O)c1sc(-n2cnc3ccc(C(F)(F)F)cc32)cc1OCc1ccccc1Br`, the inhibition in test [1] was 3.78%; in test [2], -0.18%; in test [3] it was 3.82%; in test [4] it was 0.06%; in test [5], 1.03%; in test [6] it was 2.41%. In addition, the inhibition is 4.25% in [7]; -0.93% in test [8]; 0.69% in test [9]; 1.87% in [10]; 3.63% in [11]; 2.57% in test [12]. Besides, the inhibition in test [13] was 7.23%; in test [14], 1.31%; in test [15] it was 2.02%; in test [16], -3.21%; in test [17] it was -0.7%; in test [18], 2.54%. The inhibition is 3.23% in test [19] and -0.43% in [20].

For the compound `CCn1c(-c2nonc2N)nc2c(C#CC(C)(C)O)nc(OC[C@H](N)c3ccccc3)cc21`, the inhibition in test [1] is 15%; in test [2] it was 7%; in test [3], 47.3%; in [4], 0.45%; in test [5], 1.15%; in [6], -0.02%. Also, the inhibition in [7] came out at 5.58%; in test [8] it was 0.96%; in test [9] it was 4.5%; in test [10] it was 2.34%; in [11] it was 6.26%; in test [12], 4.52%. For the same compound, the inhibition was 8.64% in [13]; -0.61% in test [14]; 4.09% in test [15]; 2.81% in test [16]; 9.89% in [17]; 4.7% in test [18]. Further, the inhibition in test [19] was found to be 11.3%; in test [20], 2.88%.

Turning to `COc1cccc(-c2c[nH]c3c(N/N=C/c4ccncc4)ncnc23)c1`, the inhibition in test [1] was determined as 7.68%; in test [2] it was 4.85%; in [3] it was 38.5%; in test [4], 3.83%; in [5], 21.4%; in test [6], 4.82%. For the same compound, the inhibition in test [7] was 29.8%; in test [8], 2.11%; in test [9], 4.07%; in test [10], 3.48%; in test [11], 6.66%; in test [12], 3.84%. Further, the inhibition in [13] came out at 15.2%; in [14], 1.55%; in test [15] it was 4.18%; in [16], 7.71%; in test [17], 11.3%; in test [18], 5.73%. The inhibition amounted to 6.91% in test [19] and 9.18% in test [20].

Consider `COc1ccc(-c2cc(-c3c[nH]nc3-c3ccccn3)ccn2)cc1`, for which the inhibition was 3.44% in [1]; -7.35% in test [2]; 2.48% in [3]; -0.01% in test [4]; 2.6% in [5]; 2.08% in test [6]. In addition, the inhibition in test [7] was 3.41%; in [8], 0.05%; in test [9], -1.05%; in [10], 4.66%; in [11], 6.7%; in test [12], 3.82%. The inhibition was 3.97% in test [13]; -2.15% in test [14]; -3.38% in [15]; 3.08% in test [16]; 6.57% in test [17]; 3.42% in test [18]. Further, the inhibition was 4.49% in test [19] and 5.21% in test [20].

With `COC(=O)Nc1nc2ccc(Oc3ccc(NC(=O)Nc4cccc(Cl)c4)cc3)cc2[nH]1`, the inhibition in test [1] is 2.32%; in [2], 1.13%; in [3], -0.04%; in test [4], -0.24%; in [5] it was -0.19%; in test [6], 1.18%. In addition, the inhibition in test [7] was 0.86%; in [8], 0.74%; in test [9] it was 0.72%; in [10], -1.44%; in test [11], -1.94%; in test [12] it was 1.3%. For the same compound, the inhibition in test [13] is 0.37%; in test [14], 0.3%; in test [15], -1.27%; in test [16] it was -1.18%; in [17] it was -8.11%; in test [18], 0.39%. For the same compound, the inhibition in test [19] is 0.53%; in test [20], 0.42%.
